Shown is part of a subset that was picked to be rich in hits.
Dicer processing = inhibitors of human Dicer processing of pre-microRNA. Q9UPY3. cat-ELCCA pre-miR-21 Dicer processing, chemiluminescence; stronger effect = higher value. z-score at 25 µM. 6% of 47,000 active. AID 1347074; in the data active = z-score above about 3, passing the limit was not always enough;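 note: higher signal means more uncleaved substrate so more Dicer inhibition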
A number is an active result.

How did Cc1[nH]n(-c2ccccc2)c(=O)c1N=Nc1ccc(Br)cc1 do in these assays?
Dicer processing: inactive

How did O=C(O)CN1CC(=O)Oc2ccccc21 do in these assays?
Dicer processing: inactive

Results for CN(/N=C/c1ccc(O)cc1O)c1ncc(Cl)cc1C(F)(F)F ?
Dicer processing: 12

What do the screens show for `O=C1CC(c2cccc(Cl)c2)Cc2nc(NCc3ccco3)ncc21` (stereo unspecified)?
Dicer processing: inactive

How did Oc1ccccc1N=Nc1c(O)ccc2ccccc12 do in these assays?
Dicer processing: inactive

How did O=C1C2C(c3ccccc3)OC3(C(=O)c4ccccc4C3=O)C2C(=O)N1C1CCCCC1 (stereo unspecified) do in these assays?
Dicer processing: inactive

Results for O=C(Cn1c(=O)n(CC(=O)NC2CCCCC2)c2ccccc21)NC1CCCCC1 ?
Dicer processing: inactive

How did Cc1ccc(N=Cc2c(C)[nH]n(-c3ccc(C)cc3)c2=O)cc1 do in these assays?
Dicer processing: 4

What do the screens show for `COc1cc(C2C(C(=O)OCC(C)C)=C(C)NC3=C2C(=O)CC(c2cccs2)C3)ccc1O` (stereo unspecified)?
Dicer processing: inactive

Results for CCOc1ccccc1C1C(C(=O)OC)=C(C)NC2=C1C(=O)c1ccccc12 (stereo unspecified) ?
Dicer processing: inactive

Results for Cc1ccc2nc(C(F)(F)F)cc(OCCN(C)C)c2c1 ?
Dicer processing: inactive

Results for O=C(O)c1cc(-c2cccnc2)nc2ccccc12 ?
Dicer processing: inactive

Results for Nc1cc2cc([N+](=O)[O-])ccc2oc1=O ?
Dicer processing: inactive

How did CSc1nc(C)c2cc(C)oc2n1 do in these assays?
Dicer processing: 4.27

How did CCS(=O)(=O)n1nc(-c2ccco2)nc1SCc1ccccc1 do in these assays?
Dicer processing: inactive

What do the screens show for `COC(=O)c1c(N)sc2c1CCN(C)C2`?
Dicer processing: inactive

Results for Cc1nc(C(F)(F)F)c(C(=O)O/N=C(\N)c2cccc(C(F)(F)F)c2)s1 ?
Dicer processing: inactive

Results for O=C(CSc1nc(-c2ccco2)cc(C(F)(F)F)n1)Nc1cccc(Cl)c1 ?
Dicer processing: inactive

Results for COc1ccccc1Oc1coc2cc(O)ccc2c1=O ?
Dicer processing: inactive

What do the screens show for `CCCC(=O)N1c2cc(C)ccc2C(=C2SC(C(=O)OC)=C(C(=O)OC)S2)C(=S)C1(C)C`?
Dicer processing: inactive

What do the screens show for `Cc1cc(=O)n(-c2ccc(O)cc2)[nH]1`?
Dicer processing: inactive

Results for Cc1cc2ncc(-c3ccc(Cl)c(Cl)c3)nc2cc1C ?
Dicer processing: inactive

How did Cc1ccc(-c2oc3ccc(C)cc3c(=O)c2O)cc1 do in these assays?
Dicer processing: inactive

What do the screens show for `COc1ccc2c(c1OC)C(=O)OC2NC(=O)c1cnn(-c2ccccc2)c1N` (stereo unspecified)?
Dicer processing: inactive

What do the screens show for `COCCCNC(=S)NNS(=O)(=O)c1ccc(C)cc1`?
Dicer processing: inactive

How did CCOC(=O)c1c(Cl)cc(C)cc1N1CCCC1 do in these assays?
Dicer processing: inactive

Results for Cc1ccc(C)n1CCn1c(C)ccc1C ?
Dicer processing: inactive

What do the screens show for `Cc1nn2c3c(cnc2c1-c1ccccc1)C(=O)CC(c1ccc(F)cc1)C3` (stereo unspecified)?
Dicer processing: inactive

How did CCOC(=O)C1CCN(c2sccc2[N+](=O)[O-])CC1 do in these assays?
Dicer processing: inactive

Results for CCOC(=O)C(NC(C)=O)(Nc1nc2ccccc2s1)C(F)(F)F (stereo unspecified) ?
Dicer processing: inactive

How did N#Cc1c(-c2cccs2)cc(-c2ccc([N+](=O)[O-])cc2)nc1OCC(=O)c1ccccc1 do in these assays?
Dicer processing: inactive

How did CN(C)C(=O)C12CCC(C)(C(=O)C1)C2(C)C (stereo unspecified) do in these assays?
Dicer processing: 3.14

What do the screens show for `CCOC(=O)c1c(O)c(O)c(C(=O)OCC)n1-c1ccc(OC)cc1`?
Dicer processing: inactive

How did O=C(N/N=C/c1ccccc1Cl)N/N=C/c1ccccc1Cl do in these assays?
Dicer processing: 3.8

What do the screens show for `Cc1cc(C)c2c(c1)-c1cc(C)nn1C(c1cccc(O)c1O)N2` (stereo unspecified)?
Dicer processing: 30

What do the screens show for `O=C(ON=C(c1ccc(F)cc1)c1ccc(F)cc1)c1ccc(Cl)cc1`?
Dicer processing: inactive

What do the screens show for `CCN(CCC#N)c1ccc(N=Nc2c(O)ccc3ccccc23)cc1`?
Dicer processing: 6.13

Results for O=C(Oc1ccc(C2SCCS2)cc1)c1ccc(Oc2cc(Cl)cc(Cl)c2)o1 ?
Dicer processing: inactive

What do the screens show for `CCCCOc1ccccc1C1C(C(=O)OCCC)=C(C)NC2=C1C(=O)CC(C)(C)C2` (stereo unspecified)?
Dicer processing: inactive

What do the screens show for `C=C(C)Cn1c(CO)nc2ccccc21`?
Dicer processing: inactive

What do the screens show for `COc1ccc(-c2ncnn2-c2sc3c(c2C#N)CCCC3)cc1OC`?
Dicer processing: inactive

What do the screens show for `COC(=O)C1=C(C)NC(C)=C(C(=O)OC)C1c1ccccc1[N+](=O)[O-]`?
Dicer processing: 11

Results for O=c1c2cnn(-c3ccccc3)c2ncn1/N=C/c1ccc(OCc2ccccc2)cc1 ?
Dicer processing: inactive

Results for CC1(C)CC(=O)C2=C(C1)c1c(ccc3ccccc13)NC2c1ccc(O)c(O)c1 (stereo unspecified) ?
Dicer processing: 13

What do the screens show for `COc1ccc(OCC(O)CNS(=O)(=O)c2cc(Cl)sc2Cl)cc1` (stereo unspecified)?
Dicer processing: inactive

How did O=S(=O)(c1ccc(Cl)cc1)N1CCSCC1 do in these assays?
Dicer processing: inactive

Results for Cc1ccc(N=Cc2c(C)[nH]n(-c3ccccc3)c2=S)c(C)c1 ?
Dicer processing: inactive

What do the screens show for `CCOC(=O)c1c(NC(=O)CCC(=O)O)sc(C)c1-c1ccccc1`?
Dicer processing: inactive

Results for CC(C)(O)C#Cc1ccc(/C=N/Nc2ccc(I)cc2)cc1 ?
Dicer processing: inactive

How did CCOC(=O)c1cncc(C(=O)OCC)c1 do in these assays?
Dicer processing: inactive

What do the screens show for `COC(Cn1c(-c2ccc(C)cc2)n[nH]c1=S)OC`?
Dicer processing: inactive

Results for CC(C)(O)C#Cc1ccc(C2NCCS2)cc1 (stereo unspecified) ?
Dicer processing: 259

How did CC(=O)C1C(=O)CC(c2ccc(Cl)cc2)CC1=O (stereo unspecified) do in these assays?
Dicer processing: inactive

How did Cc1cn(C(=O)c2snnc2C)nc1-c1cccs1 do in these assays?
Dicer processing: inactive

Results for CN1CCN(CC(=O)N2c3ccccc3C=Cc3ccccc32)CC1 ?
Dicer processing: 7.01

Results for CC1(C)NC(=O)N(Cc2ccccc2)C1=O ?
Dicer processing: inactive

Results for COc1ccc(-c2csc(Nc3ccc(N(C)C)cc3)n2)cc1 ?
Dicer processing: inactive

Results for O=c1oc2c(-c3cccc(F)c3)cc(O)cc2s1 ?
Dicer processing: 5

Results for O=C(CSc1nc2ncccc2[nH]1)Nc1cccc(F)c1 ?
Dicer processing: inactive

How did Cc1cc(NC(=O)C(Cl)(Cl)Cl)n(-c2ccccc2)n1 do in these assays?
Dicer processing: inactive

Results for COc1cccc(C(=O)OCC(=O)c2ccc(Br)cc2)c1 ?
Dicer processing: 5.9

What do the screens show for `Oc1ccc2ccccc2c1C1Nc2cccc3cccc(c23)N1`?
Dicer processing: inactive
